The panel holds about 79,000 compounds, 15% with a hit somewhere; the sample as a whole holds those more often. Cut-off read from the data, not from the text of the source: active = growth inhibition above about 70%; inactive = the rest.
Tests used:
[1] = NCI Yeast Anticancer Drug Screen. Data for the rad50 strain (AID 155);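 note: 0% = growth of vehicle-only cultures of the same strain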; details: S. cerevisiae rad50 strain growth inhibition; at 50.0 µM; active compounds read high
How it was run: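 Cells are treated with compound, grown, and their growth is then scored against vehicle-only cultures of the same repair-deficient yeast strain.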

[2] = NCI Yeast Anticancer Drug Screen. Data for the mec2-1 strain (AID 157); details: S. cerevisiae mec2-1 strain, at 50.0 µM, active compounds read high
How it was run: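 Test agents were screened against the mec2-1 yeast strain, with defined DNA repair or cell cycle alteration. Growth was scored as inhibition against vehicle-only controls.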

[3] = NCI Yeast Anticancer Drug Screen. Data for the sgs1 mgt1 strain (AID 161);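 note: 0% = growth of cultures given vehicle only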; details: S. cerevisiae sgs1 mgt1 strain, at 50.0 µM, active compounds read high
How it was run: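 Test agents were incubated with a DNA-repair-mutant yeast strain. Growth was then read and compared against vehicle-treated controls.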

[4] = NCI Yeast Anticancer Drug Screen. Data for the cln2 rad14 strain (AID 165);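 note: 0% = growth equal to vehicle treated cultures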; details: S. cerevisiae cln2 rad14 strain, at 50.0 µM, active compounds read high
How it was run: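 Growth of compound-exposed yeast (cln2 rad14 genotype) measured and expressed as inhibition relative to vehicle.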

[5] = NCI Yeast Anticancer Drug Screen. Data for the bub3 strain (AID 167); details: S. cerevisiae bub3 mutant strain, at 50.0 µM, active compounds read high
How it was run: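 Part of a panel of yeast mutants defective in DNA damage repair or cell cycle regulation. Each strain is grown with compound, and inhibition is calculated relative to solvent-treated cultures.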

[6] = NCI Yeast Anticancer Drug Screen. Data for the mlh1 rad18 strain (AID 175); details: S. cerevisiae mlh1 rad18 strain growth inhibition; at 50.0 µM; active compounds read high
How it was run: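 In this whole-cell yeast screen, a strain with altered DNA damage repair is challenged with compound, and its growth is measured against matched vehicle-treated controls.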

Measured: growth inhibition

CC(O)c1ccc2c(c1)Nc1ccccc1S2 (configuration not stated)
inactive: [1] -6.95% | [2] -21.9% | [3] -16.4% | [4] -7.05% | [5] -24.4% | [6] -11%

COc1ccc(C2=C/C(=C/c3cccc(OC)c3OC)C(=O)O2)cc1
inactive: [1] -10.6% | [2] 0.65% | [3] 11.9% | [4] -30.9% | [5] -11.2% | [6] -5.35%

CCCCCCCCCCO
inactive: [1] -1.6% | [2] 4.6% | [3] -5.15% | [4] 5.45% | [5] 3.2% | [6] -1.6%

COC(OC)C1OC(C)(C)OC1C(OS(=O)(=O)c1ccc(C)cc1)C1COC(C)(C)O1 (configuration not stated)
inactive: [1] -14.7% | [2] -7.8% | [3] 6.45% | [4] 1.95% | [5] 1.6% | [6] 12.7%

CCOC(=O)Nc1ccc([N+](=O)[O-])c2c1C(=O)c1ccccc1-2
inactive: [1] -9.55% | [2] 2.9% | [3] -8.6% | [4] -10.7% | [5] -21.6% | [6] -19.5%

CCOc1ccccc1NCN1C(=O)c2ccccc2C1=O
inactive: [1] -38.9% | [2] -35.1% | [3] -12.2% | [4] -8.65% | [5] -18.3% | [6] -20.1%

COc1ccc2nc3cccc([N+](=O)[O-])c3c(NCCC(=O)O)c2c1
inactive: [1] 56.1% | [2] -18.9% | [3] 49.9% | [4] 26.8% | [5] -5.25% | [6] 25.8%

Source: PubChem BioAssay (NCI)
